Data as given in PubChem BioAssay (NCI).
This is part of a sample that, as a whole, favours compounds with a hit. Of some 83,000 tested, about 20% had one in any assay.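 Cells were grown in 96-well plates and exposed to the test compound at a single concentration for 48 hours; results are reported as percent growth, with values below 10 considered active.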 Values without a mark were called inactive. Active and inactive are the calls of the source.

Columns and labels:
Assay in all cases: NCI-60 one-dose screen, 48 h (100 = growth as untreated, 0 = no growth, -100 = all killed)
Settings in all cases: 10 µM unless noted
[1] = system: HCT-15 colon
[2] = system: HT29 colon
[3] = system: SNB-75 CNS
[4] = system: SNB-19 CNS
[5] = system: U251 CNS
[6] = system: SK-MEL-5 melanoma
[7] = system: UACC-62 melanoma
[8] = system: LOX IMVI melanoma
[9] = system: SK-MEL-28 melanoma
[10] = system: PC-3 prostate

Compound	growth [1]	growth [2]	growth [3]	growth [4]	growth [5]	growth [6]	growth [7]	growth [8]	growth [9]	growth [10]
Cc1ccccc1COc1ccc(-c2onc(C)c2-c2ccc(Cl)cc2)cc1	37.6%	16.9%	52.9%	55.5%	41.3%	73.4%	48.5%	68%	70.5%	–
CCCCC/C(C=C(C#N)C#N)=C/c1ccccc1	47%	37%	96.6%	67.1%	34.2%	71%	48.9%	2.03% (active)	84%	–
Cc1cc(N2CCN(C)CC2)nc(NC2CCCC(Nc3ccnc4cc(Cl)ccc34)C2)n1 (stereo not drawn)	-35.7% (active)	-53.1% (active)	-25.6% (active)	9.07% (active)	-51.4% (active)	–	–	–	-75.8% (active)	8.55% (active)
COc1ccc(C(=S)N2CCN(c3cccc(Cl)c3)CC2)cc1	108%	101%	93.2%	101%	112%	130%	85.2%	103%	–	–
CN(C)S(=O)(=O)c1cccc(-c2nc3sc4c(c3c(=O)[nH]2)CCCC4)c1	115%	19.5%	-12.3% (active)	53.5%	1.85% (active)	77.3%	71.1%	174%	82.2%	–
O=C(COc1ccc(/C=C2\CSc3ccccc3C2=O)cc1)Nc1nccs1	84.6%	74.7%	87.8%	82.1%	83%	142%	85.5%	-28.3% (active)	124%	–
Cc1ccc2c(c1)C(=O)/C(=C/c1cccc(OCC(=O)c3ccc(Cl)cc3)c1)CS2	81.3%	87.9%	87.6%	93.9%	89.7%	85.1%	76.2%	75.3%	123%	–
C=CCSSC1N=CNc2nc[nH]c21 (stereo not drawn)	52.7%	50.1%	46.9%	89.1%	70.2%	60.7%	16.8%	7.74% (active)	114%	–
O=C(C(=O)c1ccc2c(c1)OCO2)c1ccc2c(c1)OCO2	110%	103%	90.3%	104%	103%	–	–	106%	110%	100%
Cn1cc(-c2nonc2-c2cn(C)c3ccc(F)cc23)c2cc(F)ccc21	30.8%	12.3%	53.8%	60.1%	45.2%	51.4%	50.6%	57.9%	69%	–
COc1ccc(-n2nc(C)c3c(Nc4ccc(NC(=O)Nc5ccc(Cl)c(C(F)(F)F)c5)cc4)ncnc32)cc1	-9.82% (active)	1.57% (active)	-4.71% (active)	13.5%	-29.2% (active)	-44.7% (active)	4.84% (active)	-81.4% (active)	–	–
O=C1/C(=C/N2N=C(c3ccc4ccccc4c3)CC2c2ccccc2O)SC(=S)N1c1cccnc1 (stereo not drawn)	12.4%	10.7%	-4.45% (active)	40.1%	16.1%	64%	66.2%	27.5%	78.6%	–
COc1ccc2cc(-c3nn(-c4ccc(C(=O)O)cc4)cc3CO)ccc2c1	98.1%	98.7%	80.9%	103%	104%	–	–	–	112%	98.7%
Cn1ccnc1C(=O)/C=C/c1ccccc1	20.4%	1.12% (active)	12.9%	42.2%	25%	15%	43.1%	18.3%	30.1%	–
C#CCOc1ccc2ncnc(NCc3cccc(NC(=O)CCl)c3)c2c1	22.6% [8.25 µM]	19.9% [8.25 µM]	55.7% [8.25 µM]	37.8% [8.25 µM]	-19.2% [8.25 µM] (active)	23.8% [8.25 µM]	31.8% [8.25 µM]	46.7% [8.25 µM]	58.1% [8.25 µM]	–
CCOc1cc2c(cc1OCC)C(c1cc(OC)c(O)cc1Cl)NCC2 (stereo not drawn)	86.9%	56.9%	82.2%	103%	84.1%	88.6%	99.8%	89.6%	99.9%	–
Cc1cc(N2CCSCC2)nc(NC2CCCC(Nc3ccnc4cc(Cl)ccc34)C2)n1 (stereo not drawn)	-67.8% (active)	-58.7% (active)	-60.1% (active)	1.4% (active)	-65.7% (active)	–	–	-84.8% (active)	-79.9% (active)	-45.7% (active)
CCOC(=O)c1cc(C(=O)c2ccc(O)c(O)c2)n2ccc(-c3ccn4c(C(=O)c5ccc(O)c(O)c5)cc(C(=O)OCC)c4c3)cc12	88%	96%	87.3%	93.9%	97%	–	–	89%	113%	89.1%
CC(C)CSc1nc(N)nc2c1ncn2C1OC(CO)C(O)C1O (stereo not drawn)	92.7%	103%	101%	104%	101%	96.5%	92.8%	95.3%	112%	–
CCOC(=O)c1c(CN2CCN(C)CC2)nc2ccc(Cl)cc2c1-c1ccccc1	62.9%	18%	58.6%	86.8%	64.4%	18.3%	86.3%	54.4%	-22.6% (active)	–
CCOC(=O)n1cc(-c2nonc2-c2cn(C)c3ncccc23)c2cc(F)ccc21	68.8%	83.2%	64.3%	91.6%	77.2%	81.5%	62.2%	83.8%	102%	–
O=C1/C(=C/c2ccc(Cl)cc2)SC(=S)N1CCc1ccc(O)cc1	99.7%	117%	71.4%	98.9%	101%	97.1%	78.5%	65.1%	101%	–
C#CCOc1ccc2ncnc(Nc3cccc(CNC(=O)C=C)c3)c2c1	104% [8.25 µM]	108% [8.25 µM]	88.6% [8.25 µM]	98.1% [8.25 µM]	94.6% [8.25 µM]	96% [8.25 µM]	99.6% [8.25 µM]	97.3% [8.25 µM]	97.5% [8.25 µM]	–
Oc1cccc(-c2nc(N3CCOCC3)c3c4c(sc3n2)CCCC4)c1	49.1%	94.7%	7.14% (active)	62.3%	52.7%	46.6%	43.8%	50%	57.8%	–
N#Cc1cnn(-c2nc3c(Cl)cccc3s2)c1N	91.8%	84.8%	77.7%	94.8%	88%	90.8%	89.2%	81.4%	102%	–
O=[N+]([O-])c1ccc2c(c1)Cc1cc(F)ccc1-2	97.1%	95.6%	92.1%	92.5%	93.1%	86.4%	85.2%	103%	107%	–
Cc1cn2c(/C=C3/C(=O)Nc4c3ccc3ccccc43)c(C(F)(F)F)nc2s1	27%	0.295% (active)	-6.4% (active)	36.3%	17.5%	24.7%	31.6%	33.6%	58.4%	–
CC(=O)Nc1ccc(-n2c(O)c(/C=N/NC(=O)Cc3ccccc3Nc3c(Cl)cccc3Cl)sc2=S)cc1	103%	104%	89.6%	96.4%	90.4%	96.2%	95.4%	84.2%	111%	–
